{
  "source": "the supplement of paper PMC8728848",
  "binders": {"B1": {"name": "SHCBP1-GST (Homo sapiens), Q8NEM2 (protein)", "chain": "MADGSLTGGGLEAAAMAPERMGWAVEQELASLEKGLFQDEDSCSDCSYRDKPGSSLQSFMPEGKTFFPEIFQTNQLLFYERFRAYQDYILADCKASEVQEFTAEFLEKVLEPSGWRAVWHTNVFKVLVEITDVDFAALKAVVRLAEPYLCDSQVSTFTMECMKELLDLKEHRLPLQELWVVFDDSGVFDQTALAIEHVRFFYQNIWRSWDEEEEDEYDYFVRCVEPRLRLHYDILEDRVPSGLIVDYHNLLSQCEESYRKFLNLRSSLSNCNSDSEQENISMVEGLKLYSEMEQLKQKLKLIENPLLRYVFGYQKNSNIQAKGVRSSGQKITHVVSSTMMAGLLRSLLTDRLCQEPGEEEREIQFHSDPLSAINACFEGDTVIVCPGHYVVHGTFSIADSIELEGYGLPDDIVIEKRGKGDTFVDCTGADIKISGIKFVQHDAVEGILIVHRGKTTLENCVLQCETTGVTVRTSAEFLMKNSDLYGAKGAGIEIYPGSQCTLSDNGIHHCKEGILIKDFLDEHYDIPKISMVNNIIHNNEGYGVVLVKPTIFSDLQENAEDGTEENKALKIQTSGEPDVAERVDLEELIECATGKMELCARTDPSEQVEGNCEIVNELIAASTQKGQIKKKRLSELGITQADDNLMSQEMFVGIVGNQFKWNGKGSFGTFLF"}},
  "assay_in_all_cases": "glycan array binding signal (z-score within array); higher = stronger binding",
  "conditions_in_all_cases": "glycan notation: IUPAC condensed, linker removed",
  "key": {"[1]": {"target": "Gal(b1-4)GlcNAc(b1-2)[Gal(b1-4)GlcNAc(b1-6)]Man(a1-6)[GlcNAc(b1-4)][Gal(b1-4)GlcNAc(b1-2)[Gal(b1-4)GlcNAc(b1-4)]Man(a1-3)]Man(b1-4)GlcNAc(b1-4)[Fuc(a1-6)]GlcNAc", "outline": "(§1)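 The Consortium for Functional Glycomics database supplied 3228 glycan arrays, of which those lacking an available protein sequence were dropped. The binding signal, a within-array Z-score, was averaged across arrays of the same protein sequence and across linkers. Negative scores can be read as non-binding.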"}, "[2]": {"target": "Gal(b1-4)GlcNAc(b1-3)Gal(b1-3)GalNAc", "outline": "as §1"}, "[3]": {"target": "Gal(b1-4)GlcNAc(b1-3)Gal(b1-4)GlcNAc(b1-2)Man(a1-3)[Gal(b1-4)GlcNAc(b1-3)Gal(b1-4)GlcNAc(b1-2)Man(a1-6)]Man(b1-4)GlcNAc(b1-4)[Fuc(a1-6)]GlcNAc", "outline": "as §1"}, "[4]": {"target": "Gal(b1-4)GlcNAc(b1-3)Gal(b1-4)GlcNAc(b1-2)[Gal(b1-4)GlcNAc(b1-3)Gal(b1-4)GlcNAc(b1-6)]Man(a1-6)[Gal(b1-4)GlcNAc(b1-3)Gal(b1-4)GlcNAc(b1-2)Man(a1-3)]Man(b1-4)GlcNAc(b1-4)[Fuc(a1-6)]GlcNAc", "outline": "as §1"}, "[5]": {"target": "Gal(b1-4)GlcNAc(b1-3)Gal(b1-4)GlcNAc(b1-3)Gal(b1-4)GlcNAc(b1-3)Gal(b1-4)GlcNAc(b1-2)Man(a1-3)[Gal(b1-4)GlcNAc(b1-3)Gal(b1-4)GlcNAc(b1-3)Gal(b1-4)GlcNAc(b1-3)Gal(b1-4)GlcNAc(b1-2)Man(a1-6)]Man(b1-4)GlcNAc(b1-4)[Fuc(a1-6)]GlcNAc", "outline": "as §1"}, "[6]": {"target": "Gal(b1-4)GlcNAc(b1-3)Gal(b1-4)GlcNAc(b1-3)Gal(b1-4)GlcNAc(b1-3)Gal(b1-4)GlcNAc(b1-2)[Gal(b1-4)GlcNAc(b1-3)Gal(b1-4)GlcNAc(b1-3)Gal(b1-4)GlcNAc(b1-3)Gal(b1-4)GlcNAc(b1-6)]Man(a1-6)[Gal(b1-4)GlcNAc(b1-3)Gal(b1-4)GlcNAc(b1-3)Gal(b1-4)GlcNAc(b1-3)Gal(b1-4)GlcNAc(b1-2)Man(a1-3)]Man(b1-4)GlcNAc(b1-4)[Fuc(a1-6)]GlcNAc", "outline": "as §1"}, "Gal3S(b1-3)GalNAc": {"target": "Gal3S(b1-3)GalNAc", "outline": "as §1"}, "[7]": {"target": "Gal3S(b1-4)[Fuc(a1-3)]GlcNAc6S", "outline": "as §1"}, "Gal6P(b1-4)GlcNAc": {"target": "Gal6P(b1-4)GlcNAc", "outline": "as §1"}, "GalNAc(a1-3)GalNAc": {"target": "GalNAc(a1-3)GalNAc", "outline": "as §1"}, "GalNAc(b1-4)GlcNAc": {"target": "GalNAc(b1-4)GlcNAc", "outline": "as §1"}, "[8]": {"target": "GalNAc(b1-4)GlcNAc(b1-2)Man(a1-3)[GalNAc(b1-4)GlcNAc(b1-2)Man(a1-6)]Man(b1-4)GlcNAc(b1-4)GlcNAc", "outline": "as §1"}, "GalNAc(b1-4)GlcNAc6S": {"target": "GalNAc(b1-4)GlcNAc6S", "outline": "as §1"}, "[9]": {"target": "GlcNAc(a1-4)Gal(b1-4)GlcNAc(b1-3)Gal(b1-4)[Fuc(a1-3)]GlcNAc(b1-3)Gal(b1-4)[Fuc(a1-3)]GlcNAc", "outline": "as §1"}, "[10]": {"target": "GlcNAc(b1-3)Gal(b1-4)GlcNAc(b1-6)[GlcNAc(b1-3)]Gal(b1-4)GlcNAc", "outline": "as §1"}, "GlcNAc(b1-3)Man": {"target": "GlcNAc(b1-3)Man", "outline": "as §1"}, "[11]": {"target": "Neu5Ac(a2-3)Gal(b1-3)GalNAc(b1-4)[Neu5Ac(a2-3)]Gal(b1-4)Glc", "outline": "as §1"}, "[12]": {"target": "Neu5Ac(a2-3)Gal(b1-3)GlcNAc(b1-2)Man(a1-3)[Neu5Ac(a2-3)Gal(b1-3)GlcNAc(b1-2)Man(a1-6)]Man(b1-4)GlcNAc(b1-4)GlcNAc", "outline": "as §1"}, "[13]": {"target": "Neu5Ac(a2-3)Gal(b1-4)GlcNAc(b1-3)Gal(b1-4)GlcNAc(b1-6)[Gal(b1-3)]GalNAc", "outline": "as §1"}, "[14]": {"target": "Neu5Ac(a2-3)Gal(b1-4)[Fuc(a1-3)]GlcNAc(b1-3)Gal", "outline": "as §1"}, "[15]": {"target": "Neu5Ac(a2-6)Gal(b1-4)GlcNAc(b1-3)Gal(b1-4)GlcNAc", "outline": "as §1"}, "[16]": {"target": "Neu5Ac(a2-6)Gal(b1-4)GlcNAc(b1-3)Gal(b1-4)GlcNAc(b1-3)Gal(b1-4)GlcNAc(b1-2)Man(a1-3)[Neu5Ac(a2-6)Gal(b1-4)GlcNAc(b1-3)Gal(b1-4)GlcNAc(b1-3)Gal(b1-4)GlcNAc(b1-2)Man(a1-6)]GalNAc", "outline": "as §1"}, "[17]": {"target": "Neu5Ac(a2-6)Gal(b1-4)GlcNAc(b1-3)GalNAc", "outline": "as §1"}, "[18]": {"target": "Neu5Ac(a2-6)Gal(b1-4)GlcNAc(b1-6)GalNAc", "outline": "as §1"}, "[19]": {"target": "Neu5Ac(a2-8)Neu5Ac(a2-3)[GalNAc(b1-4)]Gal(b1-4)Glc", "outline": "as §1"}, "[20]": {"target": "Neu5Ac(a2-8)Neu5Ac(a2-8)Neu5Ac(a2-8)Neu5Ac(a2-3)[GalNAc(b1-4)]Gal(b1-4)Glc", "outline": "as §1"}, "[21]": {"target": "Neu5Gc(a2-3)Gal(b1-3)[Fuc(a1-4)]GlcNAc", "outline": "as §1"}},
  "note": "This excerpt belongs to a sample that is enriched for the strongest signals.",
  "data": [
    {"binder": "B1", "values": [
      {"measurement": "glycan array binding signal (z-score)", "setting": "[1]", "value": -0.032},
      {"measurement": "glycan array binding signal (z-score)", "setting": "[2]", "value": -0.645},
      {"measurement": "glycan array binding signal (z-score)", "setting": "[3]", "value": 0.801},
      {"measurement": "glycan array binding signal (z-score)", "setting": "[4]", "value": 2.1},
      {"measurement": "glycan array binding signal (z-score)", "setting": "[5]", "value": 3.03},
      {"measurement": "glycan array binding signal (z-score)", "setting": "[6]", "value": 0.056},
      {"measurement": "glycan array binding signal (z-score)", "setting": "Gal3S(b1-3)GalNAc", "value": -0.165},
      {"measurement": "glycan array binding signal (z-score)", "setting": "[7]", "value": -0.428},
      {"measurement": "glycan array binding signal (z-score)", "setting": "Gal6P(b1-4)GlcNAc", "value": -0.929},
      {"measurement": "glycan array binding signal (z-score)", "setting": "GalNAc(a1-3)GalNAc", "value": -0.406},
      {"measurement": "glycan array binding signal (z-score)", "setting": "GalNAc(b1-4)GlcNAc", "value": -0.137},
      {"measurement": "glycan array binding signal (z-score)", "setting": "[8]", "value": 2.96},
      {"measurement": "glycan array binding signal (z-score)", "setting": "GalNAc(b1-4)GlcNAc6S", "value": -0.496},
      {"measurement": "glycan array binding signal (z-score)", "setting": "[9]", "value": 2.67},
      {"measurement": "glycan array binding signal (z-score)", "setting": "[10]", "value": -0.274},
      {"measurement": "glycan array binding signal (z-score)", "setting": "GlcNAc(b1-3)Man", "value": -0.054},
      {"measurement": "glycan array binding signal (z-score)", "setting": "[11]", "value": 0.166},
      {"measurement": "glycan array binding signal (z-score)", "setting": "[12]", "value": -0.428},
      {"measurement": "glycan array binding signal (z-score)", "setting": "[13]", "value": -0.09},
      {"measurement": "glycan array binding signal (z-score)", "setting": "[14]", "value": -0.924},
      {"measurement": "glycan array binding signal (z-score)", "setting": "[15]", "value": -1.12},
      {"measurement": "glycan array binding signal (z-score)", "setting": "[16]", "value": 2.65},
      {"measurement": "glycan array binding signal (z-score)", "setting": "[17]", "value": 2.41},
      {"measurement": "glycan array binding signal (z-score)", "setting": "[18]", "value": -0.322},
      {"measurement": "glycan array binding signal (z-score)", "setting": "[19]", "value": -0.847},
      {"measurement": "glycan array binding signal (z-score)", "setting": "[20]", "value": 0.231},
      {"measurement": "glycan array binding signal (z-score)", "setting": "[21]", "value": 0.247}
    ]}
  ]
}
